# Activity calls are given as the source filed them. Unless noted, no rule for the calls is given here.
# How the values were obtained:
# [1] = A549 cell viability effects, profiling panel, calcein-AM fluorescence, 48 h, basal (AID 1162); settings: higher = more signal; also: test concentration not given here
# [2] = adipocyte viability effects, profiling panel, cell-based, 3T3-L1 adipocytes, calcein-AM fluorescence, 48 h, basal (AID 1163); settings: 3T3-L1 adipocytes viability, higher = more signal; also: test concentration not given here
# [3] = HepG2 cell viability effects, profiling panel, calcein-AM fluorescence, 48 h, basal (AID 1164); settings: higher = more signal; also: test concentration not given here
# [4] = MM1S cell viability effects, profiling panel, calcein-AM fluorescence, 48 h, basal (AID 1165); settings: higher = more signal;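 also: viability of MM1S multiple myeloma cells under basal unstimulated conditions; test concentration not given here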
# [5] = basal RPMI8226 viability, no added stimulus, profiling panel, cell-based, calcein-AM fluorescence, 48 h, PK04 Diversity Set (AID 1166); settings: RPMI8226 myeloma viability, higher = more signal;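 also: cells grown under basal conditions without added stimulus; test concentration not given here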
# [6] = basal HepG2 mitochondrial membrane potential changes, profiling panel, cell-based, JC-1 fluorescence, 24 h, 100 nL compound (AID 1167); settings: higher = more signal; also: test concentration not given here
# [7] = basal 3T3-L1 adipocyte mitochondrial potential changes, profiling panel, cell-based, JC-1 fluorescence, 3T3-L1 adipocytes, 24 h, 100 nL compound (AID 1168); settings: JC-1 mitochondrial fluorescence, higher = more signal, called active from +8 up or from −8 down; also: test concentration not given here
# [8] = basal RPMI8226 mitochondrial membrane potential changes, profiling panel, cell-based, JC-1 fluorescence, 24 h, 100 nL compound (AID 1169); settings: RPMI8226 myeloma, JC-1 mitochondrial potential fluorescence, higher = more signal; also: test concentration not given here
# [9] = basal MM1S mitochondrial membrane potential changes, profiling panel, cell-based, JC-1 fluorescence, 24 h, 100 nL compound (AID 1170); settings: higher = more signal; also: test concentration not given here
# [10] = A549 lung cancer cell viability effects, profiling panel, resazurin fluorescence, 24 h, PK04 Diversity Set (AID 1171); settings: higher = more signal, called active from +8 up or from −8 down; also: test concentration not given here
# [11] = HepG2 liver cancer cell viability effects, profiling panel, resazurin fluorescence, 24 h, PK04 Diversity Set (AID 1172); settings: higher = more signal; also: test concentration not given here
# [12] = basal S. cerevisiae growth modulation, no modifier, primary screen, OD600, strain BY4716, 24 h, basal condition (AID 1173); settings: OD600, 24 h, higher = more signal, called active from +8 up or from −8 down
# [13] = MM1S myeloma cell viability, profiling panel, resazurin fluorescence, basal, 24 h, PK04 Diversity Set (AID 1174); settings: higher = more signal, called active from +8 up or from −8 down;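 also: MM1S multiple myeloma cell line; test concentration not given here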
# [14] = biological target: Dihydroorotate dehydrogenase (quinone), mitochondrial (Plasmodium falciparum (isolate 3D7)) (UniProt Q08210); assay: PfDHODH enzyme inhibitors, primary screen, biochemical, C-terminal His tag, absorbance 600 nm (AID 1175); settings: DCIP absorbance 600 nm, higher = more signal, called active from +8 up or from −8 down;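 also: recombinant parasite enzyme with a five histidine tag at its C terminus; test concentration not given here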
# Dihydroorotate dehydrogenase (quinone), mitochondrial (Plasmodium falciparum (isolate 3D7)), sequence (Q08210 whole entry, looked up): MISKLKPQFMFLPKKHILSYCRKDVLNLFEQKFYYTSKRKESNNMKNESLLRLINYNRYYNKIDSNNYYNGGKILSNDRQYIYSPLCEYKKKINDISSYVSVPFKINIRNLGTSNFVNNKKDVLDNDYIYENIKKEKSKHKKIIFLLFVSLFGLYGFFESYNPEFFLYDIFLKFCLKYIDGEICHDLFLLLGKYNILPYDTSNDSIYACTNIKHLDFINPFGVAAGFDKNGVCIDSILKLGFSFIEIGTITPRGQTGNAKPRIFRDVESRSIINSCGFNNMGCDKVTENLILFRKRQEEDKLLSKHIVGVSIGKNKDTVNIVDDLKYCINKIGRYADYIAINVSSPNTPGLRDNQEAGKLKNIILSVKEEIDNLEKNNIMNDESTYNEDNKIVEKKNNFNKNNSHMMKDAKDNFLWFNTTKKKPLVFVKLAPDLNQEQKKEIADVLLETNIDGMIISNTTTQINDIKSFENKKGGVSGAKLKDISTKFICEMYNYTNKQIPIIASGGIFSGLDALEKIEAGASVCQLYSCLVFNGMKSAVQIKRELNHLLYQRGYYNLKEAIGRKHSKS
# [15] = P. aeruginosa biofilm formation inhibitors, primary screen, strain PAO1, LB-PBS medium, absorbance 600 nm (AID 1176); also: test concentration not given here; settings: P. aeruginosa PAO1 growth/biofilm, A600, 12 h; higher = more signal
# [16] = S. cerevisiae RM11-1a growth modifiers, primary screen, strain RM11-1a, OD600, basal, 24 h (AID 1177); settings: OD600, 24 h, higher = more signal, called active from +8 up or from −8 down;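 also: cultures grown under basal conditions with no added stressor; test concentration not given here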
# [17] = E. coli acrAB mutant growth effects, primary screen, E. coli filamentation inducers, strain DRC39, OD650, 24 h (AID 1178); settings: higher = more signal, called active from +8 up or from −8 down;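 also: growth measured as culture turbidity by optical density at 650 nm; test concentration not given here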
# [18] = E. coli acrAB mutant growth effects, primary screen, E. coli filamentation inducers, strain DRC39, OD650, 48 h (AID 1179);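 also: screen aims at cell division blockers that make cells filament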; settings: E. coli DRC39 delta-acrAB growth, higher = more signal, called active from +8 up or from −8 down
# [19] = RPMI8226 myeloma cell viability, profiling panel, resazurin fluorescence, basal, 24 h, PK04 Diversity Set (AID 1180); settings: higher = more signal;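 also: RPMI8826 multiple myeloma cell line at 5000 cells per well; test concentration not given here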
# [20] = biological target: E3 ubiquitin-protein ligase XIAP (Homo sapiens) (UniProt P98170); assay: XIAP binders, primary screen, biophysical, small-molecule microarray, fluorescence 635 nm (AID 1181); settings: small-molecule microarray binding, higher = more signal;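 also: score merges 667 nm emission and signal to noise over triplicate slides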
# E3 ubiquitin-protein ligase XIAP (Homo sapiens), sequence (P98170 whole entry, looked up): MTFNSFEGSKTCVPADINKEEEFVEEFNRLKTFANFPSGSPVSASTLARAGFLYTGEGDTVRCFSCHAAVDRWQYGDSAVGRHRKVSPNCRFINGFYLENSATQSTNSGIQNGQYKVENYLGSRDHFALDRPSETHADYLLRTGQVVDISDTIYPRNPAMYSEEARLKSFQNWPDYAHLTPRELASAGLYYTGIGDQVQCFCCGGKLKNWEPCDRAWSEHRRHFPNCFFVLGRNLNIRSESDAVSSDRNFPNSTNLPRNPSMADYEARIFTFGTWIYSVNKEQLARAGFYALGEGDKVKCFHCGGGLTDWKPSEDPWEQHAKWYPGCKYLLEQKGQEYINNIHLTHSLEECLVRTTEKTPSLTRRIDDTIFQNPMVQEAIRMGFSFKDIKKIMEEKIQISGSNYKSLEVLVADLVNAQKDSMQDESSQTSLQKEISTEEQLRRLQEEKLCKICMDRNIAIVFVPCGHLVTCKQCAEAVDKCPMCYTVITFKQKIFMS
Compound,z-score [1],z-score [2],z-score [3],z-score [4],z-score [5],z-score [6],z-score [7],z-score [8],z-score [9],z-score [10],z-score [11],z-score [12],z-score [13],composite z-score [14],z-score [15],z-score [16],z-score [17],z-score [18],z-score [19],composite z-score [20]
COC(=O)[C@@]1(Cc2ccccc2)[C@H]2c3cc(C(=O)N4CCCC4)n(Cc4cccc5ccccc45)c3C[C@H]2CN1C(=O)c1ccccc1,-0.692,-0.57,-0.824,-1.42,-3.92,1.04,-2.12 (inactive),-0.784,-1.74,-1.19 (inactive),-1.13,1.37 (inactive),-1.65 (inactive),-0.323 (inactive),-0.347 (inactive),0.224 (inactive),-0.131 (inactive),-0.0176 (inactive),-1.9,-0.0082
COc1ccc(CCNC(=O)[C@@H]2c3ccccc3C(=O)N(C3Cc4ccccc4C3)[C@H]2c2ccc(CO)cc2)cc1,0.595,0.0644,0.0079,-0.532,-0.0245,1.6,0.00592 (inactive),-0.78,-0.0799,1.39 (inactive),0.763,0.594 (inactive),-0.642 (inactive),0.441 (inactive),0.292 (inactive),0.205 (inactive),-0.195 (inactive),0.121 (inactive),-0.303,0.126
CN(C)C(=O)[C@]1(Cc2ccccc2N=[N+]=[N-])N=C(c2ccc(OCCCO)cc2)O[C@@H]1c1ccccc1,-0.54,-0.958,0.351,-1.02,-2.57,0.397,0.6 (inactive),-1.1,-1.27,-0.32 (inactive),0.0707,-1.87 (inactive),-0.597 (inactive),0.209 (inactive),-1.49 (inactive),0.504 (inactive),0.651 (inactive),1.15 (inactive),0.0542,-0.141
CN1C(=O)C2C=CC(C(O)C3=C[C@H]4C[C@@H](C3)C4(C)C)N(Nc3ccccc3)C2C1=O (stereo not given in full),-0.456,-0.893,-0.0728,-2.52,-0.724,-1.75,-0.209 (inactive),-0.353,-0.39,0.0383 (inactive),-0.3,0.0844 (inactive),-0.419 (inactive),-0.0435 (inactive),2.14 (inactive),0.602 (inactive),-0.328 (inactive),-0.369 (inactive),-0.52,-0.174
[N-]=[N+]=NCc1ccccc1[C@@H]1OC(c2ccc(OCCCO)cc2)=N[C@]1(Cc1ccccc1N=[N+]=[N-])C(=O)N1CCOCC1,0.328,-0.259,-0.761,-1.48,-2.62,-0.516,-1.06 (inactive),-1.02,-1.42,-0.867 (inactive),-0.54,-0.532 (inactive),-1.21 (inactive),-0.52 (inactive),0.727 (inactive),0.602 (inactive),-0.38 (inactive),-0.265 (inactive),-1.64,0.358
CCCC=C(CCC)[C@@H](NC(=O)Oc1ccc(F)cc1)c1ccc(C(=O)OC)cc1,-1.33,-0.609,0.0049,-1.43,-2.42,6.8,0.261 (inactive),-0.754,-1.44,0.717 (inactive),1.01,1.21 (inactive),0.0374 (inactive),0.58 (inactive),0.535 (inactive),1.2 (inactive),-0.0379 (inactive),0.0821 (inactive),-1.94,0.248
C=CCOC(=O)[C@H]1[C@@H]2C(=O)O[C@@H](c3ccccc3)[C@@H](c3ccccc3)N2[C@@H](c2ccc(OCCOC(=O)[C@@H]3C[C@@H]4C(=O)N[C@@H](CCCCN(C)C)C(=O)N4[C@@H]3c3ccc(O)cc3)cc2)[C@]12C(=O)Nc1ccc(I)cc12,-0.508,-0.523,-0.222,-0.397,-0.449,-1.65,0.832 (inactive),-0.7,-1.6,0.183 (inactive),-0.513,-1.17 (inactive),-1.06 (inactive),-1.71 (inactive),1.26 (inactive),1.65 (inactive),-0.619 (inactive),0.767 (inactive),-1.18,-0.0749
CC(=O)n1cc(C(O)C2C=CC3C(=O)N(C)C(=O)C3N2Nc2ccccc2)c2ccccc21 (stereo not given),-0.617,-0.652,-0.804,0.305,-1.25,-1.58,-0.454 (inactive),-0.0553,0.118,-0.162 (inactive),0.362,0.125 (inactive),-1.2 (inactive),0.0365 (inactive),1.07 (inactive),0.135 (inactive),-0.321 (inactive),-0.306 (inactive),-1.11,0.229

# From PubChem BioAssay
